Compound activity deposited in PubChem BioAssay by National Center for Advancing Translational Sciences (NCATS).
Hits are enriched below; roughly 7.5% of the tested compounds scored in any of these assays.
NPC1 promoter act – qHTS Assay for NPC1 Promoter Activators | 320,000 compounds, 2.4% hits | Huh7 NPC1 promoter luciferase reporter, 24 h | Potency, µM (titrated, usually from 9.22 µM), for the others: at the top dose activation, hits mostly activators; further: % of control where 0% means no effect; nearly all actives have a fitted effect of over 60% in size
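Stable NPC1-promoter luciferase Huh7 line; cpd (DMSO) 24 h, 37 °C, 5% CO2; Amplite luciferase reagent 10 min RT; luminescence readout. qHTS format.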
ELG1 genotox – qHTS screen for small molecules that induce genotoxicity in human embryonic kidney (HEK293T) cells expressing luciferase-tagged ELG1; HEK293T ELG1-luciferase reporter, luminescence, 16 h; Potency, µM (top dose mostly 46 µM), inactives show at the top dose activity change, positive = activation, most hits filed as activators; 330,000 compounds, 1.3% hits; further: % of control where 0% means no effect; nearly all actives have a fitted effect of over 60% in size
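After overnight (16 hr) compound treatment at 37 °C, ELG1-luciferase HEK293T cells were lysed with ONE-Glo; luminescence quantified 30 min later at room temperature.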
Luc counter – Counterscreen for Luciferase (Kinase-Glo TM) Inhibition | Kinase-Glo luciferase, ATP luminescence, 8 min | Potency, µM (series often up to 38.3 µM), for the others: at the top dose activity change, negative = inhibition, usual class: inhibitors | 200,000 compounds, 0.28% hits; further: on the % scale 0 is the no-effect control and ±100 the full control effect; nearly all actives have a fitted effect of over 60% in size
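Light output from Kinase-Glo luciferase with luciferin and 10 uM ATP in 50 mM imidazole pH 7.2, KCl, MgCl2, Tween 20, BSA; compound pin-delivered, 8-min ambient incubation, then luminescence read.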
Rab9 promoter act – qHTS Assay for Rab9 Promoter Activators | Huh7 Rab9 promoter-luciferase reporter, luminescence, 24 h | Potency, µM (top dose mostly 9.22 µM), inactives show top-dose activation, negative = inhibition, hits mostly activators | 320,000 compounds, 2.8% hits | AID 485297, 2010; further: % of control where 0% means no effect; nearly all actives have a fitted effect of over 60% in size
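Huh7 cells stably carrying Rab9 promoter–luciferase reporter, plated 1500 cells/well, compound added after 2 h and incubated 24 h at 37 °C; luciferase luminescence then read after 10 min with detection reagent.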
SMN2 splice enh – qHTS Assay for Enhancers of SMN2 Splice Variant Expression; HEK293 SMN2-luciferase splicing reporter, luminescence, 30-36 h; Potency, µM (highest dose often 46.1 µM), for inactives: top-dose activity change, positive = activation, usual class: activators; 210,000 compounds, 2.8% hits; AID 1458, 2008; further: % of control where 0% means no effect; nearly all actives have a fitted effect of over 55% in size
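HEK293 cells carry an SMN2 minigene-luciferase reporter in which exon 7 inclusion puts luciferase in frame. Cells were seeded at 2000 cells/well, attached for 10-12 hours, then exposed to compounds for 30-36 hours at 37C before ONE-Glo luminescence.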
FLuc modulator – qHTS profiling assay for firefly luciferase inhibitor/activator using purifed enzyme and Km concentrations of substrates (counterscreen for miR-21 project); Luciferin 4-monooxygenase (Photinus pyralis), P08659; purified FLuc, Km substrates, luminescence inhibition; Potency, µM (series often up to 57.5 µM), for inactives: at the top dose activity change, negative = inhibition, usual class: inhibitors; 360,000 compounds, 6.9% hits; AID 588342, 2011;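 further: plate controls were vehicle for no effect and reference inhibitor for full effect; nearly all actives have a fitted effect of over 55% in size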
Target sequence (P08659 whole entry, looked up): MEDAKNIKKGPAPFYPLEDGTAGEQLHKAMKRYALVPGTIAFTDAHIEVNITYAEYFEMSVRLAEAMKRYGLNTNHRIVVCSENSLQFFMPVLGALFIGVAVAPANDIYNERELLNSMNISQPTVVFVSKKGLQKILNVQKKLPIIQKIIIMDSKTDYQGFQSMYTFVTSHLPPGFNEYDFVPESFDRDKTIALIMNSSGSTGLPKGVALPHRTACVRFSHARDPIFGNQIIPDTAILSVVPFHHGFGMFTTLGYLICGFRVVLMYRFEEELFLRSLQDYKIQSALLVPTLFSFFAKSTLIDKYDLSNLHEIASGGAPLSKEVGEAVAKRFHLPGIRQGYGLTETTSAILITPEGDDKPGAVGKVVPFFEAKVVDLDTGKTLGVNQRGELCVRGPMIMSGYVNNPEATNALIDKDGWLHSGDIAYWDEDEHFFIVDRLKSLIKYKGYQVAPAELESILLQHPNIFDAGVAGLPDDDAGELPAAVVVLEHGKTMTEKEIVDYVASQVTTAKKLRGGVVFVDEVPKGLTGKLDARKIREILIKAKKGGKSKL
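Purified P. pyralis luciferase (10nM final) with 10uM D-luciferin and 10uM ATP (Km levels) in 50mM Tris acetate pH 7.5, 10mM Mg acetate, 0.01% Tween-20, 0.05% BSA; qHTS 6-point titration, ~60 µM downward; luminescence read.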
* = called active by the depositor; [ ] = remark or other dose. The call rests on the fitted dose curve; in most records, active means well fitted curve in the direction sought with a large enough effect; inconclusive means small, poorly fitted or top-dose-only effect, or another doubt; inactive means no such curve, though single readings can be large; an effect the other way counts as inactive or inconclusive. Potency means the concentration at half of the fitted maximal effect.

Results for Cc1ccc(N2C(=O)NC(=O)/C(=C/c3ccc(-c4ccc(C(=O)O)c(Cl)c4)o3)C2=O)cc1 ?
NPC1 promoter act: -3%; ELG1 genotox: -11%; Luc counter: -1%; Rab9 promoter act: -2%; SMN2 splice enh: 6%; FLuc modulator: 11µM*

What do the screens show for `O=C1NC(=O)C(=Cc2cccc(OCCOc3ccccc3)c2)C(=O)N1`?
NPC1 promoter act: 0.56µM*; ELG1 genotox: inconclusive; Rab9 promoter act: 0.32µM*; FLuc modulator: 15µM*

What do the screens show for `C=CC(=O)OCC(CO)(COC(=O)C=C)COC(=O)C=C`?
SMN2 splice enh: -107%

How did Nc1ccc(S(=O)(=O)c2ccc(NCN3C(=O)NC(=O)C(=O)C3=O)cc2)cc1 do in these assays?
Luc counter: -2%[7.66 µM]; SMN2 splice enh: -13%[9.22 µM]

Results for Cc1ccc(N2C(=O)NC(=O)/C(=C\c3cc(C)n(-c4ccc(C(=O)O)cc4)c3C)C2=O)cc1 ?
NPC1 promoter act: 3%; ELG1 genotox: -1%; Rab9 promoter act: -5%; FLuc modulator: -4%

How did O=C(c1cc(-c2ccccc2)on1)N1CCC2(CC1)OCCO2 do in these assays?
NPC1 promoter act: inconclusive; ELG1 genotox: inconclusive; Luc counter: -1%; Rab9 promoter act: 4µM*; SMN2 splice enh: 18µM*; FLuc modulator: 15µM*

Results for COc1ccc(N2C(=O)/C(=C/c3cc(C)n(-c4ccc(C)cn4)c3C)C(=O)NC2=S)c(OC)c1 ?
NPC1 promoter act: -1%; ELG1 genotox: 13%; Luc counter: 1%; Rab9 promoter act: -14%; SMN2 splice enh: 8%; FLuc modulator: 27µM*

Results for CCOC(=O)C1CCCN(C(=O)c2ccc3oc(Cc4ccccc4)nc3c2)C1 (stereo unspecified) ?
NPC1 promoter act: 3.5µM*; ELG1 genotox: inconclusive; Rab9 promoter act: 4.5µM*; FLuc modulator: 12µM*

How did O=C(c1cc2ccccn2n1)N1CCC2(CC1)OCCO2 do in these assays?
NPC1 promoter act: -3%; ELG1 genotox: 4%; Luc counter: -1%; Rab9 promoter act: -4%; SMN2 splice enh: -1%; FLuc modulator: 5%

How did Cc1ccccc1-n1c(C)cc(/C=C2/C(=O)NC(=O)N(Cc3ccco3)C2=O)c1C do in these assays?
NPC1 promoter act: -2%; ELG1 genotox: 5%; Luc counter: 0%; Rab9 promoter act: -1%; SMN2 splice enh: 4%; FLuc modulator: 19µM*

How did O=C1NC(=S)N(c2ccc(F)cc2)C(=O)/C1=C\c1ccoc1 do in these assays?
NPC1 promoter act: -1%; ELG1 genotox: 0%; Rab9 promoter act: -6%; FLuc modulator: 24µM*

How did CCCSC(=O)Cl do in these assays?
SMN2 splice enh: 1%

What do the screens show for `Cc1ccc(Cn2cccc(C(=O)Nc3ccc4c(c3)OCCO4)c2=O)cc1`?
FLuc modulator: 8.5µM*

How did N#CC(c1cccnc1)N1CCOCC1 (stereo unspecified) do in these assays?
NPC1 promoter act: -3%; ELG1 genotox: -1%; Rab9 promoter act: 2%; FLuc modulator: 0%

What do the screens show for `O=c1[nH]c(O)c(/C=C2/C=CC(c3cc(Cl)ccc3Cl)=N2)c(=O)[nH]1`?
NPC1 promoter act: -5%; ELG1 genotox: 15%; Rab9 promoter act: -9%; FLuc modulator: 6.7µM*

Results for O=C(Nc1ccncc1)c1cccn(Cc2ccccc2)c1=O ?
NPC1 promoter act: -27%; ELG1 genotox: 1%; Luc counter: 7%; Rab9 promoter act: -29%; SMN2 splice enh: -75%; FLuc modulator: -14%

How did Cc1ccc(OCCOc2cccc(C=C3C(=O)NC(=O)NC3=O)c2)c(C)c1 do in these assays?
NPC1 promoter act: 0.089µM*; ELG1 genotox: inconclusive; Rab9 promoter act: 0.13µM*; FLuc modulator: 7.6µM*

What do the screens show for `O=[As](O)(O)c1ccc(Cc2ccc([As](=O)(O)O)cc2)cc1`?
Luc counter: 0%[7.66 µM]; SMN2 splice enh: -35%[9.22 µM]

Results for C/C(=N\NC(=O)c1ccccc1Cl)c1c(O)n(C2CCCCC2)c(=O)[nH]c1=O ?
NPC1 promoter act: 1%; ELG1 genotox: 0%; Rab9 promoter act: -1%; FLuc modulator: -2%

How did CCc1ccc(NC(=O)c2cccn(Cc3cccc([N+](=O)[O-])c3)c2=O)cc1 do in these assays?
FLuc modulator: 9.5µM*

What do the screens show for `O=C(Nc1ccccc1F)Oc1cccc(OC(=O)Nc2ccccc2F)c1`?
NPC1 promoter act: 3.5µM*; ELG1 genotox: 10%; Rab9 promoter act: 2.8µM*; FLuc modulator: 17µM*

How did O=C(c1cc(-c2cccc(Cl)c2)on1)N1CCOCC1 do in these assays?
NPC1 promoter act: 2.8µM*; ELG1 genotox: 23µM*; Rab9 promoter act: 3.2µM*; FLuc modulator: 13µM*

Results for O=C(Nc1nc2ccccc2s1)c1cccn(Cc2ccccc2)c1=O ?
FLuc modulator: 0.76µM*

How did Cc1ccc(C(=O)Nc2c(C(=O)Nc3ccc(C)c(C)c3)sc3nc(C)cc(C)c23)cc1 do in these assays?
SMN2 splice enh: 13µM*; FLuc modulator: 11µM*

What do the screens show for `CCC12CCN(CCc3ccc(F)cc3)CC1Oc1c(O)cccc12` (stereo unspecified)?
FLuc modulator: 12%

What do the screens show for `O=C(Oc1ccc(S(=O)(=O)F)cc1F)c1ccccc1Cl`?
Luc counter: -1%[7.66 µM]; SMN2 splice enh: -7%[9.22 µM]

How did CC(C)C(=O)CP(=O)(O)O do in these assays?
Luc counter: -2%[7.66 µM]; SMN2 splice enh: -5%[9.22 µM]

Results for COc1cccc2c1C(=O)c1c(O)c3c(c(O)c1C2=O)C[C@](O)(/C(C)=N\O)C[C@@H]3O[C@H]1C[C@H](N)[C@@H](O)[C@H](C)O1 ?
Luc counter: -5%[7.66 µM]; SMN2 splice enh: -27%[9.22 µM]

Results for C/C(=N\NC(=O)c1ccccc1O)c1c(O)n(C2CCCCC2)c(=O)[nH]c1=O ?
NPC1 promoter act: 2%; ELG1 genotox: 5%; Rab9 promoter act: -1%; FLuc modulator: 27µM*

How did COc1ccc2o/c(=N\O)c(C(=O)Nc3ccc(C)cc3)cc2c1 do in these assays?
NPC1 promoter act: -1%; ELG1 genotox: inconclusive; Luc counter: 0%; Rab9 promoter act: 0%; FLuc modulator: inconclusive

How did COc1ccc(OC)c(N2C(=O)/C(=C/c3ccco3)C(=O)NC2=S)c1 do in these assays?
NPC1 promoter act: -4%; ELG1 genotox: -5%; Rab9 promoter act: 21%; FLuc modulator: inconclusive
